Measurements: PubChem BioAssay (EPA / NIEHS)
Inconclusive results are not listed. Activity calls are given as the source filed them. Rule for the calls, unless noted: active = hit-call score of the fitted dose curve at least 0.9, where 1 is the maximum; inactive = score below 0.9.

Assays:
[1] = ATG_DR4_LXR_CIS: Attagene CIS-FACTORIAL HepG2 Assay for human Liver X Receptor (LXR), DR4 submotif (AID 2282929); details: HepG2 Attagene DR4 cis-reporter, mRNA transcription; actives raise or lower the signal
Outline: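 Endogenous factor activity at a DR4 cis-element is read as reporter mRNA in transiently transfected HepG2 cells. Exposure lasts 24 h; transcripts are amplified, fluorescently labelled and sized by capillary electrophoresis, with DMSO as baseline.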

[2] = target: Hepatocyte nuclear factor 3-beta (Homo sapiens) (UniProt Q9Y261); assay: ATG_FoxA2_CIS: Attagene CIS-FACTORIAL HepG2 Assay for human Forkhead box A2 (FOXA2) (AID 2282942); details: HepG2 cis-reporter transcription factor activity, 24 h; actives raise or lower the signal
Outline: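 Cells: HepG2, transient multiplex reporter transfection. Exposure 24 h. Detection: reporter-specific RT-PCR, fluorescent labelling, restriction digest, capillary electrophoresis. Analysis: bidirectional curve fit, DMSO as negative control.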

[3] = target: Hypoxia-inducible factor 1-alpha (Homo sapiens) (UniProt Q16665); assay: ATG_HIF1a_CIS: Attagene CIS-FACTORIAL HepG2 Assay for human Hypoxia Inducible Factor 1 (HIF1A) (AID 2282951); details: HepG2 Attagene cis-factorial HIF1a reporter transcription; actives raise or lower the signal
Chain of Hypoxia-inducible factor 1-alpha (Homo sapiens) (Q16665 whole entry, looked up): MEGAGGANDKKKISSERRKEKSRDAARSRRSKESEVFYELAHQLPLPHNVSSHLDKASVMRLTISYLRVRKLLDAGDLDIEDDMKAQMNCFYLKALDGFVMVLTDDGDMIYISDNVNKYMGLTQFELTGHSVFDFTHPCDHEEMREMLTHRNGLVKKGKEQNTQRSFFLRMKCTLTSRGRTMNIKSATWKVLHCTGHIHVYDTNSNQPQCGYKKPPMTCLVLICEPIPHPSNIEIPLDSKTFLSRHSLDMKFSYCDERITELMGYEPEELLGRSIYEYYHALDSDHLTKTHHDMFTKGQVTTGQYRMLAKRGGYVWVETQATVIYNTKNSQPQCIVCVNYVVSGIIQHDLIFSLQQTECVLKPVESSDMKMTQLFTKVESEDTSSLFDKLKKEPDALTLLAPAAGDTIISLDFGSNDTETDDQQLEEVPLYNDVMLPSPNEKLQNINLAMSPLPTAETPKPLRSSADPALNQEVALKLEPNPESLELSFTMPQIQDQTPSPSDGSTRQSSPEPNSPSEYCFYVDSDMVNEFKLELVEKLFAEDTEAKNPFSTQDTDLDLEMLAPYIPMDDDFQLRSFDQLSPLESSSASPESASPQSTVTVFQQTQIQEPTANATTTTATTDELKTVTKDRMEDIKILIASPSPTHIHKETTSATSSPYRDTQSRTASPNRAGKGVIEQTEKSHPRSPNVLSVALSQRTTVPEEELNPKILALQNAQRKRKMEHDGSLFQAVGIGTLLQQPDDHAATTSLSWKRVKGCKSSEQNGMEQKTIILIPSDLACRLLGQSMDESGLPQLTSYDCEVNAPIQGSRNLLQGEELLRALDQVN
Outline: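 HepG2, transient cis-reporter library, 24 h dosing. RNA → RT (oligo dT) → PCR → 6-FAM primer extension → HpaI → CE. Bidirectional curve fit vs DMSO.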

[4] = target: Heat shock factor protein 1 (Homo sapiens) (UniProt Q00613); assay: ATG_HSE_CIS: Attagene CIS-FACTORIAL HepG2 Assay for human Heat Shock Transcription Factor 1 (HSE) (AID 2282953); details: HepG2 HSE cis-reporter, Attagene RNA transcription; actives raise or lower the signal
Chain of Heat shock factor protein 1 (Homo sapiens) (Q00613 whole entry, looked up): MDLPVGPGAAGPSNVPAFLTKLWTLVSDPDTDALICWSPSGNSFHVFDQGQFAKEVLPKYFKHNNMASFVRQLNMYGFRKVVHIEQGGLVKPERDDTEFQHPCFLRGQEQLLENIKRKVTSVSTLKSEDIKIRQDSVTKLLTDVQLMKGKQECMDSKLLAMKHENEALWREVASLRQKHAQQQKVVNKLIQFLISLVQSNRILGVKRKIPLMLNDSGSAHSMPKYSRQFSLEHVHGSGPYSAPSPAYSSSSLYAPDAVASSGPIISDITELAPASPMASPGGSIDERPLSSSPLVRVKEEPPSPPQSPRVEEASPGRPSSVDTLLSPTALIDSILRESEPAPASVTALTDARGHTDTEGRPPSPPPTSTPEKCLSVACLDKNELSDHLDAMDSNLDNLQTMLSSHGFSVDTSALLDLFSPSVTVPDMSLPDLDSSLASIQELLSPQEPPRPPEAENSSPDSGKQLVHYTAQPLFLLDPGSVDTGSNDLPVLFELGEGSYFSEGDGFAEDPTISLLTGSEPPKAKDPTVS
Outline: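 After a 24 h incubation with test chemical, transfected HepG2 cells were harvested for RNA; reporter transcripts were measured by RT-PCR and capillary electrophoresis. Values reflect gain or loss of signal relative to DMSO.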

[5] = ATG_RORE_CIS: Attagene CIS-FACTORIAL HepG2 Assay for human RAR-related Orphan Receptor Element (RORE) (AID 2282959); details: HepG2 Attagene cis-factorial RORE reporter, mRNA; actives raise or lower the signal
Outline: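 Multiplexed reporter assay measuring mRNA induction from a cis promoter element in transiently transfected HepG2 cells after 24 h treatment. Detection via RT-PCR and capillary electrophoresis fluorescence; DMSO serves as baseline.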

[6] = target: Signal transducer and activator of transcription 3 (Homo sapiens) (UniProt P40763); assay: ATG_STAT3_CIS: Attagene CIS-FACTORIAL HepG2 Assay for human Signal Transducer and Activator of Transcription 3 (STAT3) (AID 2282963); details: HepG2, Attagene cis-factorial STAT3 reporter transcription; actives raise or lower the signal
Chain of Signal transducer and activator of transcription 3 (Homo sapiens) (P40763 whole entry, looked up, the tested form may be a part): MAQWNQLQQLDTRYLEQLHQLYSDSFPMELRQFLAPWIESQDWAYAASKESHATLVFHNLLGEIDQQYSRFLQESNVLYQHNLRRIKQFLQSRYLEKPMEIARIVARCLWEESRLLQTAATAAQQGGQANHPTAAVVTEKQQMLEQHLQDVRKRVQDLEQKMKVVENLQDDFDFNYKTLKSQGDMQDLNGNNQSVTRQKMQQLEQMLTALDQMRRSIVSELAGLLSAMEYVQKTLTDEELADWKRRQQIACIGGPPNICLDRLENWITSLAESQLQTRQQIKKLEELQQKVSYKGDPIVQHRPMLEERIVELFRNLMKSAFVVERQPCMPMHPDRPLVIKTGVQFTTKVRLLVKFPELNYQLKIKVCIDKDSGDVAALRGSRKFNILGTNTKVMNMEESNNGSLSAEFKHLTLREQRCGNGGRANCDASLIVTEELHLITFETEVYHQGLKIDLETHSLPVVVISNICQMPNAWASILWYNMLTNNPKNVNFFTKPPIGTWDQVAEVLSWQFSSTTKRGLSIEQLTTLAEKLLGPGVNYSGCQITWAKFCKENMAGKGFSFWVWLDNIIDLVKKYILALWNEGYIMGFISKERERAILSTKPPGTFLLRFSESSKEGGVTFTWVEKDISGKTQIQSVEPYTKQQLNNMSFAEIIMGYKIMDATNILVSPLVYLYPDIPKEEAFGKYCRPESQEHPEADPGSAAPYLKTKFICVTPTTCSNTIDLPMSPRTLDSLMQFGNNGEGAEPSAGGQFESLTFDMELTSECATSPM
Outline: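 Fluorescence intensity of 6-FAM-labelled reporter fragments, separated by capillary electrophoresis after RT-PCR, gave the signal. Cells were HepG2 transfected with cis-element reporter units and treated 24 h; fitting was bidirectional relative to DMSO.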

[7] = ATG_TCF_b_cat_CIS: Attagene CIS-FACTORIAL HepG2 Assay for human T-Cell-Factor with beta-catenin (TCF/b-cat) (AID 2282965); details: HepG2 TCF/beta-catenin cis-reporter transcription, actives raise or lower the signal
Outline: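 HepG2 cells transiently transfected with cis-promoter-driven multiplexed reporter units; reporter mRNA measured 24 h after dosing by RT-PCR, FAM labelling, HpaI digestion and capillary electrophoresis. Bidirectional fitting relative to DMSO baseline.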

[8] = ATG_TAL_CIS: Attagene CIS-FACTORIAL HepG2 Assay for human TAL Basal Promoter (AID 2282966); details: HepG2 Attagene cis-factorial TAL promoter reporter; actives raise or lower the signal;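 note: background control endpoint measuring basal TAL promoter reporter mRNA not a specific factor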
Outline: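 Background-control endpoint: basal TAL promoter reporter transcripts in transiently transfected HepG2, measured 24 h after dosing. Read-out by RT-PCR with fluorescent primer extension and capillary electrophoresis; gain or loss of signal fitted relative to DMSO.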

[9] = ATG_TGFb_CIS: Attagene CIS-FACTORIAL HepG2 Assay for human Transforming Growth Factor (TGF) (AID 2282967); details: HepG2 Attagene CIS TGFb reporter, mRNA transcription; actives raise or lower the signal
Outline: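 Transcript-level reporter readout: HepG2 transfectants, 24 h exposure, RNA to cDNA, reporter-specific PCR, fluorescent primer extension, capillary sizing against ROX standards. Gain- or loss-of-signal relative to DMSO.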

[10] = ATG_VDRE_CIS: Attagene CIS-FACTORIAL HepG2 Assay for human Vitamin D Receptor Element (VDRE) (AID 2282968); details: HepG2 VDRE cis-reporter transcription, actives raise or lower the signal
Outline: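 Compounds were applied for 24 h to HepG2 cells transfected with promoter-regulated reporter units. Total RNA was reverse-transcribed, and reporter amplicons were fluorescently labelled and sized by capillary electrophoresis.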

[11] = target: X-box-binding protein 1 (Homo sapiens) (UniProt P17861); assay: ATG_Xbp1_CIS: Attagene CIS-FACTORIAL HepG2 Assay for human X-box Binding Protein 1 (XBP1) (AID 2282972); details: HepG2 XBP1 cis-element reporter, Attagene multiplex; actives raise or lower the signal
Chain of X-box-binding protein 1 (Homo sapiens) (P17861 whole entry, looked up): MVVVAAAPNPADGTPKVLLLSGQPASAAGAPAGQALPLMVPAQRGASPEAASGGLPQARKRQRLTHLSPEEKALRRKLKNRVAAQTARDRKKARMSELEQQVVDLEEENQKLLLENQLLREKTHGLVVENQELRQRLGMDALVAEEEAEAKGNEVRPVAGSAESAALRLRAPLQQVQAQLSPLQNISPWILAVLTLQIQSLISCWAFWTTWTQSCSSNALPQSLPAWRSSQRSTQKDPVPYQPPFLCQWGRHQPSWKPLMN
Outline: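 Human hepatoma HepG2, cis-element reporter system, 24 h treatment; mRNA quantified by RT-PCR/CE fluorescence; fit relative to DMSO.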

[12] = target: Transcriptional activator Myb (Homo sapiens) (UniProt P10242); assay: ATG_Myb_CIS: Attagene CIS-FACTORIAL HepG2 Assay for human Myeloblastosis (Myb) Proto-Oncogene Transcription Factor (AID 2282986); details: HepG2 Attagene CIS-FACTORIAL Myb reporter transcription; actives raise or lower the signal
Chain of Transcriptional activator Myb (Homo sapiens) (P10242 whole entry, looked up): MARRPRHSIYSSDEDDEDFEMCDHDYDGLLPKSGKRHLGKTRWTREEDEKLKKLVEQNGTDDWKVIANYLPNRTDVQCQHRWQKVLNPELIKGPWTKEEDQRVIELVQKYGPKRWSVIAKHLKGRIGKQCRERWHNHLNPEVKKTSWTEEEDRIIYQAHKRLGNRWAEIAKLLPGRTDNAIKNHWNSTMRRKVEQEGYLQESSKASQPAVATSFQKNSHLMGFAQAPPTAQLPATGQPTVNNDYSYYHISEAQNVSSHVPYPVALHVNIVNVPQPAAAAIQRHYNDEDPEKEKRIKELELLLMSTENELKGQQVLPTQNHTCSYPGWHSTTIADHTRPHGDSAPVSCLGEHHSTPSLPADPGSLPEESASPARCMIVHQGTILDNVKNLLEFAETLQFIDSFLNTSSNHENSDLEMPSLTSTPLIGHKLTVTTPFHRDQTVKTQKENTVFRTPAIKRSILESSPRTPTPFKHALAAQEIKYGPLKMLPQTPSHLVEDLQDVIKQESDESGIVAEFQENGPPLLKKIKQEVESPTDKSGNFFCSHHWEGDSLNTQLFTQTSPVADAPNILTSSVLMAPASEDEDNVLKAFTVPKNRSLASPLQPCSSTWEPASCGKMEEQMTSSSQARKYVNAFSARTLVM
Outline: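 Endogenous transcription factor activity at a Myb-responsive cis element is reported in human liver HepG2 cells after 24 h chemical treatment. Reporter mRNA is detected by RT-PCR and capillary electrophoresis fluorescence, with DMSO as baseline.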

[13] = target: Nuclear respiratory factor 1 (Homo sapiens) (UniProt Q16656); assay: ATG_NRF1_CIS: Attagene CIS-FACTORIAL HepG2 Assay for human Nuclear Respiratory Factor 1 (NRF1) Orphan Gene (AID 2282987); details: HepG2 NRF1 cis-element reporter, Attagene multiplex; actives raise or lower the signal
Chain of Nuclear respiratory factor 1 (Homo sapiens) (Q16656 whole entry, looked up): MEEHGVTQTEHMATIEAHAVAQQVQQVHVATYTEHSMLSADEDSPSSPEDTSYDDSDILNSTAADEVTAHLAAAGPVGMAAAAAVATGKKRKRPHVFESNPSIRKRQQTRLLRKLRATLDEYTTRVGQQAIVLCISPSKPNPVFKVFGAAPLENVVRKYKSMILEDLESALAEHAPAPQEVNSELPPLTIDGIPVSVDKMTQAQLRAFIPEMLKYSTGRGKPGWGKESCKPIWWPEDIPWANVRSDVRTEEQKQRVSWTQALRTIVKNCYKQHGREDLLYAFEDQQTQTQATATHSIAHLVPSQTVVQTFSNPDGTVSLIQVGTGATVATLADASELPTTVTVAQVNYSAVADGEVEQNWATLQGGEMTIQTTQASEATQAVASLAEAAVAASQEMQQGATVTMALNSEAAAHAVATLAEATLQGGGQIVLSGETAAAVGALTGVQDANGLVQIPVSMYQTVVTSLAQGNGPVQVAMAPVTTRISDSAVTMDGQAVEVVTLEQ
Outline: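 Human hepatoma HepG2 cells carrying transfected promoter-regulated reporter units were incubated with test chemicals for 24 h. Reporter transcripts were measured by RT-PCR plus capillary electrophoresis, and endpoints derived by bidirectional fitting with DMSO as baseline.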

[14] = target: Myc proto-oncogene protein (Homo sapiens) (UniProt P01106); assay: ATG_Myc_CIS: Attagene CIS-FACTORIAL HepG2 Assay for human Myelocytomatosis (Myc) Proto-Oncogene Transcription Factor (AID 2282990); details: HepG2, Attagene cis-reporter transcription factor activity; actives raise or lower the signal
Chain of Myc proto-oncogene protein (Homo sapiens) (P01106 whole entry, looked up): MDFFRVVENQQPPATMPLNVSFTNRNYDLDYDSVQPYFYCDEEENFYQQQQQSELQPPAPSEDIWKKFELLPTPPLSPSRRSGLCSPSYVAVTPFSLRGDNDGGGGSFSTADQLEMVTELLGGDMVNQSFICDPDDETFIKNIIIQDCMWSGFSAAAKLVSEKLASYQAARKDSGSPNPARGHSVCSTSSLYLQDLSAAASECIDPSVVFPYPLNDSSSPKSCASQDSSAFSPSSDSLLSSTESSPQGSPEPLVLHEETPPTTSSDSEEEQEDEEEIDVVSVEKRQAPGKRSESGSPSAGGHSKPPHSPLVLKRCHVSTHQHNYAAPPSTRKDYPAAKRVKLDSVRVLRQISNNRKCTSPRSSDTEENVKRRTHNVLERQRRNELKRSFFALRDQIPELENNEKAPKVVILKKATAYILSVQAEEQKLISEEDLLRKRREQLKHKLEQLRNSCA
Outline: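 Transiently transfected HepG2 cells bearing cis-promoter reporter units for endogenous transcription factors; 24 h exposure. Reporter mRNA measured by RT-PCR, 6-FAM primer extension, HpaI cut and capillary electrophoresis; bidirectional fit relative to DMSO.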

[15] = ATG_NRF2_ARE_CIS: Attagene CIS-FACTORIAL HepG2 Assay for human Nuclear Factor Erythroid 2 Related Factor 2 (NFR2) response to Antioxidant Response Elements (ARE) (AID 2282992); details: HepG2 Attagene ARE/NRF2 reporter, transcription factor activity; actives raise or lower the signal
Outline: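 Fluorescence intensity of reporter-specific cDNA fragments, separated by capillary electrophoresis, reflects mRNA induction in transfected HepG2 cells at 24 h. Activity is fitted bidirectionally, DMSO serving as baseline.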

[16] = ATG_Oct_MLP_CIS: Attagene CIS-FACTORIAL HepG2 Assay for human Octamer-Binding Transcription Factor (Oct) (AID 2282993); details: HepG2 Attagene cis-factorial Oct reporter, mRNA; actives raise or lower the signal
Outline: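 Cells of the HepG2 line express promoter-controlled reporter sequences whose mRNA levels, after 24 h treatment, are measured by RT-PCR and capillary electrophoresis. Increases and decreases are scored relative to DMSO.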

[17] = target: Cellular tumor antigen p53 (Homo sapiens) (UniProt P04637); assay: ATG_p53_CIS: Attagene CIS-FACTORIAL HepG2 Assay for human p53 Transcription Factor (AID 2282994); details: HepG2 p53 cis-element reporter, Attagene mRNA; actives raise or lower the signal
Chain of Cellular tumor antigen p53 (Homo sapiens) (P04637 whole entry, looked up): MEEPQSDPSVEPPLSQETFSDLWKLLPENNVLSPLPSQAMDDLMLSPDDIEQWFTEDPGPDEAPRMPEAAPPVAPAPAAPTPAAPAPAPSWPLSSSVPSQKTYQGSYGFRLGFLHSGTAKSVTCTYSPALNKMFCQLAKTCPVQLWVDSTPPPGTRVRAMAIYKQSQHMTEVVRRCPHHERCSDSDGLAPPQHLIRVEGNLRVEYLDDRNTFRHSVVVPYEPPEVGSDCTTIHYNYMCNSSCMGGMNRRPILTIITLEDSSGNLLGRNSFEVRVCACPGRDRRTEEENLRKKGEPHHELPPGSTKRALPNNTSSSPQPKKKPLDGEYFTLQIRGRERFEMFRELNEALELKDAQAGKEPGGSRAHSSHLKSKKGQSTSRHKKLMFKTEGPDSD
Outline: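 Transiently transfected HepG2 (multiple cis reporter transcription units); exposure 24 h; reporter RNA via RT-PCR, 6-FAM extension, 2 h HpaI digest at 37 C, CE detection; DMSO baseline.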

[18] = target: Nuclear receptor subfamily 1 group I member 2 (Homo sapiens) (UniProt O75469); assay: ATG_PXR_TRANS: Attagene TRANS-FACTORIAL HepG2 Assay for human Pregnane X Receptor (PXR) (AID 2283008; active = hit-call score of the fitted dose curve at least 0.9, where 1 is the maximum)
Chain of Nuclear receptor subfamily 1 group I member 2 (Homo sapiens) (O75469 whole entry, looked up, the tested form may be a part): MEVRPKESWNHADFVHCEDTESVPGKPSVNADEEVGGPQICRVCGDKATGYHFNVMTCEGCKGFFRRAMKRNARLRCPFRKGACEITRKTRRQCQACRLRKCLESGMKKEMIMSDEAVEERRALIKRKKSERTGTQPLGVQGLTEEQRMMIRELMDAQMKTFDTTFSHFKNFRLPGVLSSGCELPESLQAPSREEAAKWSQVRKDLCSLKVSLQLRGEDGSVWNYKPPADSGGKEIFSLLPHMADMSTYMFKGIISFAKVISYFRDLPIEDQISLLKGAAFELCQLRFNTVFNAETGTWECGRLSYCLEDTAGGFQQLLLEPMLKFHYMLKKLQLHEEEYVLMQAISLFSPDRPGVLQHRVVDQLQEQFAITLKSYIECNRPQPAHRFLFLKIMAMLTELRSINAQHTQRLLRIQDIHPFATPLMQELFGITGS
Outline: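 Transient HepG2 transfectants carrying multiplexed reporter transcription units; PXR activity read through a Gal4 chimera. 24 h exposure. RT-PCR/CE fluorescence; upward curve fit referenced to DMSO.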

[19] = ATG_XTT_Cytotoxicity: Cytotoxicity Assessment in the Attagene TRANS-FACTORIAL HepG2 Assay (AID 2283584; active = hit-call score of the fitted dose curve at least 0.9, where 1 is the maximum)
Outline: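 Viability endpoint from XTT after 24 h chemical exposure of reporter-transfected human HepG2 liver cells; signal loss fitted relative to DMSO negative control.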

[20] = ATG_AP_1_CIS: Attagene CIS-FACTORIAL HepG2 Assay for human Activator Protein 1 (AP-1) (AID 2282931); details: HepG2 Attagene cis-factorial AP-1 reporter mRNA; actives raise or lower the signal
Outline: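 Fluorescence of labelled PCR fragments separated by capillary electrophoresis gives reporter mRNA levels. HepG2 with transfected cis-regulated reporter units, 24 h exposure; DMSO serves as baseline for bidirectional curve fits.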

Measured: AC50

CC(=O)OC(C)(C)Cc1ccccc1
not listed: [20]
inactive: all other assays above

c1cc(N(CC2CO2)CC2CO2)ccc1Cc1ccc(N(CC2CO2)CC2CO2)cc1 (centres undefined)
active: [1] 27.3 µM | [3] 6.64 µM | [4] 18.6 µM | [7] 26.1 µM | [10] 3.66 µM | [11] 6.26 µM | [16] 8.18 µM | [17] 20.8 µM
not listed: [20]
inactive: all other assays above

C=C(C)C(=O)OCCCCCC
not listed: [5] | [18]
inactive: all other assays above

C=C(C)C(=O)OCC1CCCO1 (centres undefined)
not listed: [19]
inactive: all other assays above

N#CCN(CC#N)CCN(CC#N)CC#N
inactive: all assays above

CCCCCCC1CCCC(=O)O1 (centres undefined)
active: [5] 19.8 µM | [15] 139 µM
not listed: [20]
inactive: all other assays above

COc1cccc(OC)c1C(=O)O
not listed: [18]
inactive: all other assays above

CN(C)Cc1cc(C(C)(C)C)c(O)c(C(C)(C)C)c1
active: [15] 37.8 µM
not listed: [20]
inactive: all other assays above

O=C(O)/C=C\C(=O)O
not listed: [18]
inactive: all other assays above

CC(=O)c1nccs1
not listed: [18]
inactive: all other assays above

C=CCOC(=O)C(=C)C
not listed: [16] | [18]
inactive: all other assays above

C=CN1CCCCCC1=O
inactive: all assays above

C/C=C(\C)C(=O)OCC/C=C\CC
not listed: [19]
inactive: all other assays above

CCCCCCOC(=O)CCCCCCCC(=O)OCCCCCC
not listed: [5] | [17]
inactive: all other assays above

O=C1NC(=O)[C@@H]2CC=CC[C@H]12
not listed: [20]
inactive: all other assays above
